# Bioassay records: PubChem, National Center for Advancing Translational Sciences (NCATS)
# Shown are actives, neighbours in structure and some others; about 12% of the full set was active somewhere.
# HP1b chromo inh: HTS for Inhibitors of HP1-beta Chromodomain Interactions with Methylated Histone Tails; Chromobox protein homolog 1 (Homo sapiens), P83916; AlphaScreen HP1-beta / biotin-H3K9me3 peptide binding; 0.56% of 390,000 active; Potency, µM (series often up to 114 µM), for inactives: top-dose activity change, negative = inhibition, most hits filed as inhibitors; note: nearly all actives have a fitted effect of over 70% in size
#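 AlphaScreen: HP1-beta (50 nM) preformed 30 min with biotin-H3(1-18)K9me3 peptide (50 nM) in PBS pH 7.4, 0.01% Tween-20. Compound added for 30 min at RT, then streptavidin donor/nickel chelate acceptor beads (10 ug/mL) for 30 min.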
# G9a inh: qHTS Assay for Inhibitors of Histone Lysine Methyltransferase G9a | Histone-lysine N-methyltransferase EHMT2 (Homo sapiens), Q96KQ7 | Potency, µM (titrated, usually from 102 µM), without a hit: top-dose activity, negative = inhibition, usual class: inhibitors | G9a H3K9 monomethylation, AlphaScreen, 2 h | 8.8% of 350,000 active; note: % is set by controls: 0 for no effect and ±100 for the full control effect; nearly all actives have a fitted effect of over 75% in size
#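 Methyltransferase reactions run at room temperature for 2 h (20 nM enzyme, 500 nM biotin-H3K9 peptide, 20 uM SAM) after a 15 min compound preincubation; product detected by AlphaScreen beads and anti-H3K9me1 antibody.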
# Sfp PPTase inh: qHTS Assay for Inhibitors of Bacillus subtilis Sfp phosphopantetheinyl transferase (PPTase) | Biochemical Sfp PPTase activity, qHTS | Potency, µM, for inactives: largest response in the series, negative = inhibition, usual class: inhibitors | 3.5% of 310,000 active | AID 1490, 2009;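 note: the enzyme is Sfp with the accession as filed and its product quenches rhodamine fluorescence; 0% = enzyme reaction without inhibitor and -100% = no enzyme wells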
#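 With Hepes-Na pH 7.6 buffer containing 10 mM MgCl2, Sfp (15 nM) modified BHQ-2-YbbR (12.5 uM) using rhodamine-CoA (5 uM). Two reads 30 minutes apart at 525/598 nm yielded each well's rate.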
# JMJD2A Tudor inh: qHTS Assay for Inhibitors of JMJD2A-Tudor Domain; Lysine-specific demethylase 4A (Homo sapiens), O75164; AlphaScreen JMJD2A-Tudor / H3K4me3 peptide binding; Potency, µM (doses to about 114 µM), for inactives: at the top dose activity change, negative = inhibition, actives largely listed as inhibitors; 4.4% of 390,000 active; AID 504339, 2011; note: % is set by controls: 0 for no effect and ±100 for the full control effect; nearly all actives have a fitted effect of over 50% in size
# BAZ2B inh: qHTS Assay for Inhibitors of BAZ2B; Bromodomain adjacent to zinc finger domain protein 2B (Homo sapiens), Q9UIF8; AlphaScreen BAZ2B-H3K14Ac peptide displacement; Potency, µM (series often up to 114 µM), for inactives: at the highest dose activity change, negative = inhibition, hits mostly inhibitors; 4.4% of 360,000 active; AID 504333, 2011; note: % is set by controls: 0 for no effect and ±100 for the full control effect; nearly all actives have a fitted effect of over 60% in size
#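 Complex of BAZ2B and biotin-H3K14Ac (50 nM apiece) forms over 30 min at RT, then faces library compounds up to 110 uM for another 30 min; AlphaScreen beads added, 20 min dark incubation, luminescence read.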
# Numbers without * were called inactive; ? = inconclusive; . = no result given; [ ] = remark or other dose. Calls come from the whole dose curve; as a rule, active = well fitted curve in the direction sought with a large enough effect; inconclusive = small, poorly fitted or top-dose-only effect, or another doubt; inactive = no such curve, though single readings can be large; an effect the other way counts as inactive or inconclusive. Potency is the fitted concentration of half-maximal effect.
SMILES,HP1b chromo inh,G9a inh,Sfp PPTase inh,JMJD2A Tudor inh,BAZ2B inh
Cc1nc(SCC(=O)Nc2cc(C(N)=O)cc(C(N)=O)c2)c2c(C)c(C)sc2n1,50%,45µM*,-16%,?,?
CN(C(=O)Cn1nc(C(=O)O)c2ccccc2c1=O)C1(C#N)CCCCC1,53%,-9%[12.7 µM],.,-2%,8%
CC(C)(Cc1c[nH]c2ccccc12)NCC(O)COc1ccccc1C#N (configuration not stated),.,-29%[12.7 µM],-3%,.,.
CCCN=C(C)C1=C(O)c2ccccc2C1=O,27%,?,7%,3%,16%
CCOCCCn1c(=N)c(S(=O)(=O)c2ccc(C)cc2)cc2c(=O)n3cccc(C)c3nc21,36%,-23%[59 µM],.,2%,-2%
O=C(Nc1cccc(-c2ccc(N3CCCCC3)nn2)c1)C(F)(F)F,40%,12%,5%,-1%,23%
O=C(COC(=O)c1cc([N+](=O)[O-])ccc1NCCO)Nc1cccc(S(=O)(=O)N2CCCC2)c1,-19%,45µM*,.,?,-7%
Oc1c(I)cc(Cl)c2cccnc12,4%,35µM*,-1%,79µM*,40µM*
Cc1nn(CC(=O)N2CCN(C34CC5CC(CC(C5)C3)C4)CC2)c(C)c1[N+](=O)[O-],33%,25µM*,20%,5%,0%
Oc1cccc(/C=N/Nc2cc(N3CCCC3)nc(N3CCCC3)n2)c1,?,-9%[59 µM],-19%,56µM*,45µM*
O=C(NCc1ccccn1)C1CC(=O)N(C2CCCC2)C1 (configuration not stated),22%,.,.,79µM*,.
COc1cc(OC)c(OC)cc1/C=N/n1c(COc2ccccc2)n[nH]c1=S,?,?,45µM*,18µM*,-32%
O=C(O)c1ccccc1N/N=C/c1c(Sc2nnnn2-c2ccccc2)nc2ccccn2c1=O,-25%,40µM*,6%,?,45µM*
COc1ccc(C)cc1S(=O)(=O)Nc1cccc(-c2ccc(N3CCCCCC3)nn2)c1,4%,10%[0.501 µM],6%,16µM*,-13%
O=C1CC(Cc2ccccc2)C(=O)N1Cc1ccco1 (configuration not stated),16%,45µM*,14µM*,-20%,-33%
Cc1ccc(C)c(CSc2nnc(C)n3c2cc2sccc23)c1,31%,-8%[59 µM],.,-12%,-14%
Cn1c(NC(=O)/C=C/c2ccco2)cc(=O)n(C)c1=O,33%,?,56µM*,-5%,-2%
Fc1ccc(CCNc2ncnc3nc[nH]c23)cc1,27%,.,.,-10%,.
COc1cccc(-c2nn(-c3ccccc3)cc2CO)c1,50%,6%[59 µM],9%,-6%,-4%
Oc1c(C(c2ccccc2)N2CCOCC2)ccc2ccccc12 (configuration not stated),14µM*,.,.,10µM*,.
C#CCOCCOCCOCCNc1nc(N2CCN(C(=O)CCCCCCCCCCNC(=O)Cn3cc(C[C@@H](C)O)nn3)CC2)nc(N2CCN(C(=O)CCCCCCCCCCNC(=O)[C@@H]([C@H](C)O)n3cc(C)nn3)CC2)n1,33%,-1%[2.33 µM],.,-27%,3%
CC(=O)Nc1nc(=O)c2ccccc2s1,16%,22µM*,?,-28%,4%
Cc1ccc(S(=O)(=O)N(CC(=O)O)Cc2ccco2)cc1,-10%,32µM*,6%,89µM*,56µM*
CCOC(=O)C1CCCN(Cc2cccc(Cl)c2)C1 (configuration not stated),?,8.9µM*,-12%,2.8µM*,?
C#CCOCCOCCOCCNc1nc(N2CCN(C(=O)[C@H]([C@@H](C)CC)n3cc([C@@H](N)Cc4ccc(O)cc4)nn3)CC2)nc(N2CCN(C(=O)[C@H](CCCCN)n3cc([C@@H](N)CC(C)C)nn3)CC2)n1,.,?,8%,.,79µM*
SMILES,HP1b chromo inh,G9a inh,Sfp PPTase inh,JMJD2A Tudor inh,BAZ2B inh
CCc1ccc(NC(=O)CS(=O)CC(=O)Nc2ccc(N3CCOCC3)cc2)cc1 (configuration not stated),4%,50µM*,7%,40µM*,79µM*
CC12CCC(C(=O)NCCCn3ccnc3)(OC1=O)C2(C)C (configuration not stated),-4%,16µM*,4%,-26%[11.4 µM],-2%
O=C(O)c1ccc2[nH]c3c(c2c1)CSCC3,33%,?,40µM*,-12%,-3%
Cc1ccc(S(=O)(=O)C2CS(=O)(=O)CC2O)cc1 (configuration not stated),29%,21%[12.7 µM],-1%,-10%,31%
CCN(C(=O)Cn1cc(C(=O)c2ccc(F)cc2)c(=O)c2ccc(C)nc21)c1cccc(C)c1,5%,-22%[59 µM],.,-19%,3%[57.1 µM]
CSc1ccc(CN2CCN(S(=O)(=O)Cc3ccccc3)CC2)cc1,?,89µM*,3%,5µM*,-13%
CC(=O)c1c(C(C)=O)c(C)n(-c2ccc(O)cc2)c1C,6%,-1%[59 µM],11%,-29%,-39%
CC(c1ccccc1)C1C(C#N)=C(N)SC(N)=C1C#N (configuration not stated),23%,16µM*,22µM*,?,12%
C#CCOCCOCCOCCNc1nc(N2CCN(C(=O)[C@H](CCC(=O)O)n3cc(C(N)CC(C)C)nn3)CC2)nc(N2CCN(C(=O)[C@H](Cc3cc4ccccc4[nH]3)n3cc(C(N)[C@H](C)CC)nn3)CC2)n1 (some centres not stated),16%,?,3%,56µM*,50µM*
O=C(COC(=O)/C=C/c1ccco1)Nc1ncc(C(F)(F)F)cc1Cl,50µM*,22µM*,40µM*,35µM*,45µM*
C=C(C(C)=O)C(O)c1ccc2ccccc2c1 (configuration not stated),.,.,-17%,.,.
O=C(NCCCO)c1cc2c(cn1)[nH]c1ccccc12,35%,9%,6%,-20%,?
O=[N+]([O-])c1ccc2c(c1)nc1n2CCSC1,2%,?,9%,-11%,-1%
CCOC(=O)/C(C)=C1\NC(C)(C)Cc2ccccc21,25µM*,2.5µM*,?,22µM*,18µM*
O=C(NNC(=S)Nc1ccccc1Cl)c1ccccc1Br,12%,40µM*,-10%,-22%,-14%
COc1cc(/C=N/n2c(-c3ccc4c(c3)NC(=O)CO4)csc2=Nc2cccc(C)c2)ccc1O,?,10µM*,-27%,?,8.9µM*
COc1ccccc1N1N=C(c2ccc([N+](=O)[O-])cc2)CC1c1ccccc1 (configuration not stated),?,22%[0.501 µM],-3%,32µM*,11µM*
CCc1ccc(NC(=O)Cn2nc(C(F)(F)F)c3c2CCC3)cc1,37%,10%[2.33 µM],6%,-15%,-6%
S=c1[nH]nc(-c2cccnc2)n1-c1ccccc1,21%,1.6µM*,79µM*,7.9µM*,-30%
COc1ccc(N2CCN(C(C)C(=O)N3CCCC3)CC2)cc1 (configuration not stated),?,?,?,0.79µM*,32µM*
CO[C@@H]1COC(=O)[C@H](CCSC)NC(=O)C/C=C\[C@@H](C)COC(=O)[C@@H]2CCCN2C(=O)C/C=C\[C@H]1C,.,.,13%,.,.
O=C(CCN1C(=O)/C(=C/C=C/c2ccccc2)SC1=S)Nc1nc2ccccc2s1,1%,?,2%,-35%,?
CCN(CC)c1ccc(/C=N/n2c(-c3ccccc3Br)n[nH]c2=S)cc1,?,2.8µM*,?,?,?
COc1ccccc1-n1c(-c2cccnc2)n[nH]c1=S,16%,3.2µM*,50µM*,4.5µM*,12%
